This is an account of results in PubChem BioAssay (Tox21).

Calls of active or inactive are those of the source. Where a call stands in place of a potency, no number is given. Calls come from the whole dose curve.

The experiment in a line: G protein-coupled receptor (GPCR) small molecule agonists, calcium flux assay: HEK293 wild type cell line counter screen (AID 1920065). To be noted: HEK293 WT calcium flux, fluorescence, agonist mode; series mostly up to 57.6 µM. An excerpt: U.S. Tox21 Program National Center for Advancing Translational Sciences [NCATS] Division of Preclinical Innovation [DPI] U.S. Environmental Protection Agency [EPA] National Institutes of Environmental Health Sciences [NIEHS] National Toxicology Program [NTP] U.S. Food and Drug Administration [FDA] Assay overview: The increased intracellular calcium release that occurred upon G protein-coupled receptor (GPCR) activation led to the frequent use of calcium flux assays to detect GPCR activation. For the purpose of studying and screening compounds that may activate GPCR, receptor-overexpressing models were typically generated using Hek293 wild-type (WT) cells. In order to eliminate the compounds that may have induced calcium release for non-specific activation, a counter-assay utilizing calcium flux on Hek293 WT cells was performed. The data were formulated in order to serve as a control for any calcium flux detection utilizing Hek293 cells with either GPCR overexpression or gene modification. The procurement of Hek293 WT cells from ATCC. Fluorescence intensity can be utilized to determine the activation of the compound in a calcium flux assay. As a counter control, this cell line was utilized to screen the Tox21 10K compound library.
Assay Protocol Summary: Hek293 cells were dispensed at 1500cells/4uL/well in 1536-well black wall/clear bottom plates using a multidrop dispenser. After the assay plates were incubated at a 37 C/5% CO2 incubator for 18 hours, 4 uL of Calcium Dye Solution was added to each well. The plates were incubated at 37 C for 1 hour. For agonist mode, 23 nL of compounds dissolved in DMSO, positive control (ATP) or DMSO only was transferred to the assay plate by a pin tool station. The fluorescence intensity in the plates was measured using FDSS 7000EX kinetic plate reader with a filter set of Ex/Em=480/540 for 3 min at 1 sec intervals. Each test compound was measured at 15 concentrations and in triplicates.
For orientation: Calcium assays in cells follow changes in intracellular calcium, usually with a dye or a luminescent sensor.
In the case of `C[C@]12CC[C@@H]3c4ccc(OC(=O)N(CCCl)CCCl)cc4CC[C@H]3[C@@H]1CC[C@@H]2O`, the Potency entry is “inactive”.

For the compound `Clc1ccc2ccccc2c1`, the Potency entry is “inactive”.

With `CC(C)(C)c1ccc(OP(=O)(Oc2ccccc2)Oc2ccccc2)cc1`, the Potency result was “inactive”.

Consider `CC(C)[C@@H](Nc1ccc(C(F)(F)F)cc1Cl)C(=O)OC(C#N)c1cccc(Oc2ccccc2)c1` (stereo not given in full), for which the Potency result is “inactive”.

Take `CCC[CH2][Sn]([CH2]CCC)([CH2]CCC)[CH2]CCC`: the Potency entry is “inactive”.

With `O=[N+]([O-])c1ccc(Nc2ccccc2)cc1`, the Potency entry is “inactive”.

Regarding `COCCOCCO`, the Potency result was “inactive”.

Consider `BrCC(Br)C1CCC(Br)C(Br)C1` (stereo not given), for which the Potency result was “inactive”.

On to `O=C(Cc1ccccc1)OCc1ccccc1`, for which the Potency entry is “inactive”.

`COC(=O)C1(O)c2ccccc2-c2ccccc21`: the Potency entry is “inactive”.

For `C[N+](C)=CCl`, the Potency result was “inactive”.

For the compound `ClC1=C(Cl)[C@]2(Cl)[C@H]3[C@H]([C@@H]4C=C[C@H]3C4)[C@@]1(Cl)C2(Cl)Cl`, the Potency result was “inactive”.

`ClC1=C(Cl)C2(Cl)C(CBr)CC1(Cl)C2(Cl)Cl` (stereo not given): the Potency entry is “inactive”.

As for `O=C(N[C@H]1CN2CCC1CC2)c1ccc2c(c1)OCCO2`, the Potency entry was “inactive”.

With `CN/C(=N\[N+](=O)[O-])NCc1cnc(Cl)s1`, the Potency entry is “inactive”.

For `COC(=O)C(c1ccccc1)C1CCCCN1` (stereo not given), the Potency entry is “inactive”.

For the compound `CCCCN(CCCC)C(=S)[S-].CCCCN(CCCC)C(=S)[S-].[Ni+2]`, the Potency entry is “inactive”.

On to `CCS(=O)(=O)CCSP(=O)(OC)OC`, for which the Potency result is “inactive”.

Take `CN1CCc2cc3c(cc2C1O)OCO3` (stereo not given): the Potency result is “inactive”.

With `CC1(C)[C@H](C=C(Cl)Cl)[C@@H]1C(=O)O[C@@H](C#N)c1cccc(Oc2ccccc2)c1`, the Potency result is “inactive”.

For `CCOP(=S)(OCC)Oc1cc(C)nc(N(CC)CC)n1`, the Potency entry was “inactive”.

On to `O=C(OC1CCCCC1)c1ccccc1C(=O)OC1CCCCC1`, for which the Potency entry was “inactive”.

As for `CCOC(=O)C1(c2ccccc2)CCN(CCc2ccc(N)cc2)CC1`, the Potency entry was “inactive”.

With `O=S1(=O)OCCO1`, the Potency result is “inactive”.

Consider `CCCCOCN(C(=O)CCl)c1c(CC)cccc1CC`, for which the Potency result is “inactive”.

Regarding `CC(Cc1ccc(O)cc1)NCC(O)c1cc(O)cc(O)c1` (stereo not given), the Potency result is “inactive”.

With `Oc1c(I)cc(I)cc1I`, the Potency entry was “inactive”.

For the compound `O=C(N[C@H]1CN2CCC1CC2)c1cc2ccoc2cn1`, the Potency result is “inactive”.

On to `O=C1c2ccccc2C(=O)C1C(=O)C(c1ccccc1)c1ccccc1`, for which the Potency entry was “inactive”.

Take `COC(=O)C(C)N(C(=O)Cc1ccccc1)c1c(C)cccc1C` (stereo not given): the Potency result was “inactive”.

On to `CC[N+]1(CCOC(=O)C(O)(c2ccccc2)c2ccccc2)CCCCC1`, for which the Potency entry is “inactive”.

For `CCC1CCC(=O)O1` (stereo not given), the Potency entry is “inactive”.

Take `CCOP(=S)(OCC)SCSc1ccc(Cl)cc1`: the Potency result is “inactive”.

With `COc1cc(CC(C)N)cc(OC)c1OC` (stereo not given), the Potency result was “inactive”.

As for `Cc1nc2ccccc2c(=O)n1-c1ccccc1Cl`, the Potency entry was “inactive”.

For the compound `Oc1cccc(-c2ccccc2)c1`, the Potency entry is “inactive”.

As to `CO/C=C(/C(=O)OC)c1ccccc1COc1cccc(C(F)(F)F)n1`, the Potency result was “inactive”.

For the compound `CN1C(=O)COc2c(C(=O)NC3CN4CCC3CC4)cc(Cl)cc21` (stereo not given), the Potency result was “inactive”.

As to `NC(=O)C(Cl)(Cl)Cl`, the Potency entry is “inactive”.

Regarding `C=CCOC(=O)c1ccccc1N`, the Potency entry was “inactive”.
